Hit rate of the full screen: of about 330,000 compounds, about 4,900 (1.5%) were called active.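 The calls were made as follows: active = inhibition above about 50% at the single test dose (limit read from the data); inactive = the rest.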 Only a selection was taken, and actives are over-represented in it overall.
Biological target: Sentrin-specific protease 7 (Homo sapiens) (UniProt Q9BQF6)
Experiment: blockers of human SENP7 peptidase activity – biochemical, luminescence, uHTS, primary screen (AID 434973);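 also: plate controls were DMSO with enzyme for no effect and no enzyme buffer wells for full effect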
Conditions: recombinant SENP7, Z-RLRGG-aminoluciferin luminescence, 40 min; at 5 µM; stronger effect = higher value

inhibition, active:
O=C(Nc1ccncc1)c1cc2ccccc2o1 60.6%
Cc1ccccc1Nc1nc(-c2cccnc2)cs1 54.3%
CCOc1ccc(N/C=C/C(=O)c2ccccc2)cc1 99.3%
CC(=O)c1sc(NC(=O)c2ccc(C)cc2)nc1C 71.5%
Cc1ccnc(Nc2nc3ccccc3s2)n1 88.5%
COC(=O)c1ccc(NCC(=O)c2ccccc2)cc1 86.1%
O=C(c1ccc(CSc2ccccc2)cc1)N1CCCCCC1 72.6%
Cc1ccc(N/C=C/C(=O)c2ccccc2)cc1C 91.8%
Cc1cc(C(=O)N/N=C/c2ccc(N3CCOCC3)cc2)c(C)o1 85.5%
Cc1nc2cc(NC(=O)Nc3cccc(F)c3)ccc2n1C 96.5%
C(=N\Nc1ccc2ccccc2n1)/c1ccc2c(c1)OCO2 96.1%
COc1cc(SC)ccc1C(=O)Nc1cc(C)ccn1 60.6%
CCOC(=O)c1sc(NC(=O)c2ccncc2)nc1C 91.1%
COc1ccc(C(=O)Nc2ccc(C3(C#N)CCCC3)cc2)cc1OC 95.4%
Cc1nn2cc(-c3ccc(Cl)cc3)cnc2c1Br 88.2%
Cc1cccc(NC(=O)/C=C/c2ccc3c(c2)OCO3)n1 78%
CCOC(=O)c1cnc2[nH]c3ccccc3n2c1=O 83.7%
O=C(Nc1ncc([N+](=O)[O-])s1)C1COc2ccccc2O1 (configuration not stated) 96.7%

inhibition, inactive:
CS(=O)(=O)N1CCCC(C(=O)N2CCOCC2)C1 (configuration not stated) -2.39%
Fc1ccc2nc(Nc3nc4c(s3)CCCC4)sc2c1 9.46%
CCC(=NC1CC(C)(C)NC(C)(C)C1)C1=C(O)CC(C)(C)CC1=O -2.04%
C=CCSc1nnc(NC(=O)c2ccc(NC(C)=O)cc2)s1 4.95%
O=C(OCc1ccc([N+](=O)[O-])cc1)C1CC(=O)N(Cc2ccccc2Cl)C1 (configuration not stated) 2.69%
O=S(=O)(NCCS(=O)(=O)N1CCN(c2ccccc2)CC1)c1ccc(F)cc1 9.28%
Cn1cccc1C(=O)OCC(=O)NCCc1ccccc1 -5.93%
O=[N+]([O-])c1ccc2c(c1)Nc1nc3ccccc3nc1N2 -3.53%
COc1ccc(C(=O)Nc2cccc(S(C)(=O)=O)c2)cc1 0.473%
CC(Oc1ccc(Br)cc1Br)C(=O)NC1CCCC1 (configuration not stated) 4.39%
COc1ccccc1OCC(=O)O/N=C(\N)c1ccccn1 7.18%
O=C(COC(=O)c1ccc(Br)o1)NC12CC3CC(CC(C3)C1)C2 7.39%
COc1ccc(C(=O)Nc2cc(C)c(NC(=O)c3ccccc3OC)cn2)cc1 9.47%
Cc1[nH]n(-c2ccccc2)c(=O)c1N=Nc1ccccc1C(=O)N1CCCCC1 0.644%
N/C(=N\OC(=O)/C=C/c1ccccc1)c1ccc(Br)cc1 9.06%
Cc1cnc(NC(=O)C2CCCC2)s1 0.0964%
CCOc1ccc(NC(=O)COC(=O)C2CCC(=O)N2)c([N+](=O)[O-])c1 (configuration not stated) -6.28%
CN1CCN(CCNC(=O)Nc2ccccc2[N+](=O)[O-])CC1 -10.6%
CCCCCCCCOC1OC(CO)C(O)C(O)C1NC(C)=O (configuration not stated) -1.17%
CCOC(=O)c1cc(S(=O)(=O)NCCc2ccc(OC)c(OC)c2)cn1C 7.17%
O=C(Oc1ccccc1)Oc1ccc2c(c1)oc(=O)c1ccccc12 11.6%
O=C(OCC(=O)N1CCCC1)c1ccco1 -6.82%
CSCCC(NC(=O)C1CCC(C)CC1)C(=O)NCc1ccco1 (configuration not stated) 0.735%
CCCc1nc2oc3c(OCC)ncnc3c2c2c1COC(C)(C)C2 -3.93%
COc1ccc(C(CNCC(=O)Nc2ccccc2F)N(C)C)cc1 (configuration not stated) 2.72%
COc1ccccc1-c1nc(C(F)(F)F)c(OC)o1 -6.4%
CC(NC(=O)COC(=O)c1ccc2ccccc2n1)c1ccccc1 (configuration not stated) -1.7%
COc1cccc(C(=O)Nc2nnc(S(=O)(=O)N3CCOCC3)s2)c1 -5.71%
Cn1nccc1NS(=O)(=O)c1ccc(F)cc1 4.62%
O=C(NN=Cc1ccc(N2CCOCC2)cc1)c1cc2ccccc2cc1O 4.23%
Nc1nc(SCc2cccc(Br)c2)n[nH]1 0.492%
CC[N+]1(CC)CC2=Cc3ccccc3CC2C1 (configuration not stated) 5.4%
CC(OC(=O)c1cc2ccccc2[nH]1)C(=O)N(C)c1ccccc1 (configuration not stated) -10.4%
Cc1nn(C)c(C(=O)NNC(=S)NC2CCCCC2)c1Cl 15.8%
COc1ccc(C(=O)n2nc(C)c(Br)c2C)cc1OC 0.64%
C=CCN(C(=O)Nc1ccc2c(c1)nc(C)n2C)c1ccccc1 5.72%
COc1ccc(N2CC(C(=O)NCCN3C(=O)S/C(=C\c4cccnc4)C3=O)CC2=O)c(OC)c1 (configuration not stated) -2.06%
Cc1ccc(-c2ccc(/C=C(\C#N)C(N)=S)o2)c([N+](=O)[O-])c1 2.25%
COc1cccc(C(=O)Nc2nnc(S(=O)(=O)N(C)c3ccccc3)s2)c1 2.47%
Cc1ccc(NC(=O)CSCC(=O)Nc2sccc2C#N)cc1 1.52%
Cn1nc(-c2ccccc2)c(CSc2cccc(Cl)c2)c1Cl 2.83%
CC(=O)c1sc(N/N=C\c2ccc(C)cc2)nc1C 17.2%
CC1CCCCC1NC(=O)COC(=O)Cc1ccc(Br)cc1 (configuration not stated) 0.5%
CCC(CO)Oc1cc(NCc2ccccc2)c2ncn(C3CCCC3)c2c1 (configuration not stated) 8.26%
COc1ccccc1N=C(C)C1=C(O)COC1=O -4.17%
COC(=O)C1=C(C)NC(=O)/C1=C/c1ccc(CNS(=O)(=O)c2ccc(C)cc2)o1 -2.86%
Cc1c(NC(=S)NC(=O)CCc2ccccc2)c(=O)n(-c2ccccc2)n1C -7.18%
CCn1ccnc1CN(C)Cc1nc(-c2ccc3c(c2)OCO3)no1 3.04%
CCOC(=O)c1cnc2c(c(C)nn2CC)c1Cl -8.37%
Cc1ccc(C2(C)NC(=O)N(CC(=O)Nc3ccccc3C(=O)N3CCCCC3)C2=O)cc1 (configuration not stated) 12.4%
C/C(CC(=O)Nc1ccc(N(C)C)cc1)=N\NC(=O)c1ccccc1F -1.56%
COc1ccc(S(=O)(=O)n2nc(C)c(S(=O)(=O)N3CCOCC3)c2C)cc1 -1.04%
O=C(CC1C(=O)NCCN1CC(c1ccccc1)c1ccccc1)NCCc1cn[nH]c1 (configuration not stated) -0.769%
N#CCCN(C(=O)COC(=O)c1ccc2c(c1)OCCO2)c1ccccc1 3.84%
CCOc1ccc(NC(=O)N2CC=C(n3c(=O)[nH]c4ccccc43)CC2)cc1 4%
O=[N+]([O-])c1cccc(C2=NCCS2)c1 -1.11%
Cc1ncc(CO)c(/C=N/NC(=O)c2cccc(S(=O)(=O)N3CCCC3)c2)c1O -7.56%
Cc1ccc(-c2nc(-c3ccncc3)no2)c(C)c1 42.5%
Cc1ccccc1NC(=O)C(C)OC(=O)CCC(=O)N(CC(C)C)c1c(N)n(CC(C)C)c(=O)[nH]c1=O (configuration not stated) 9.72%
CC(C)C1C2=C(CC(C)(C)CC2=O)ON1c1ccccc1 (configuration not stated) 3.53%
OCCC1CN(Cc2cccc(O)c2)CCN1CCc1ccccc1 (configuration not stated) -3.9%
O=C(COc1ccccc1O)NC1CCCC1 -1.19%
O=C(CC(NCCN1CCOCC1)C(=O)O)Nc1cccc(Cl)c1 (configuration not stated) 2.14%
CN(C)c1nnnn1-c1ccc(Cl)cc1 -4.93%
COc1ccc(/C=C2\CCc3ccccc3C2=O)c(OC)c1OC -0.625%
Cc1nc2ccccc2c(=O)n1-c1ccc(NS(=O)(=O)c2ccc(F)cc2F)cc1 -0.987%
Cc1cccc(NC(=O)c2cc(N3C(=O)CCC3=O)ccc2Cl)n1 6.63%
Cc1ccc(NC(=O)NC(=O)c2ccccc2)cc1F 23.1%
COc1ccc2nc(NC(=O)[C@@H]3CCCN3C(=O)c3cccs3)sc2c1 -10%
CSc1nnc2ccc(-c3ccc(C)cc3)nn12 -16.3%
O=C(O)c1ccccc1NC(=S)NC(NC(=O)c1ccccc1[N+](=O)[O-])C(Cl)(Cl)Cl (configuration not stated) 14%
COc1ccc(C2c3c(C)nn(-c4ccccc4)c3NC(=O)N2c2ccccc2)cc1 (configuration not stated) 3.05%
CCCc1nc2ccccc2c(=O)n1/N=C/c1ccc(O)c(O)c1 -1.91%
COc1c(F)c(F)c(-c2csc(N)n2)c(F)c1F -8.1%
Nc1c(C(=O)c2cccs2)sc2nsc(SCCN3CCCCC3)c12 9.3%
CC(C)(C)NC(=O)NCc1ccco1 -4.67%
O=C(NCC1CCCO1)c1cc2c(s1)CCCC2 (configuration not stated) 7.59%
CC(=O)Nc1ccc(/C=C/C(=O)c2ccccc2)cc1 -13.6%
CNC(=O)c1c(NC(NC(=O)c2ccco2)C(=O)c2ccc(Cl)cc2)sc2c1CCCC2 (configuration not stated) 3.25%
